The nature of experiment [1]: cAMP Responsive Elements (CRE) small molecule antagonists, cell-based qHTS assay: qHTS cell viability counter screen (AID 2060913). Further: nearly all actives have a fitted effect of over 40% in size. In a few lines: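 CRE-bla HEK293T cells (2,000/well, 18 h) given compound plus NKH477 0.25 uM final for 3 h at 37C; viability counter-screen by CellTiter-Glo luminescence in same wells after 30 min.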
A general note: qHTS replaces the single test concentration by a dilution series.

The nature of experiment [2]: cAMP Responsive Elements (CRE) small molecule agonists, cell-based qHTS assay: qHTS cell viability counter screen (AID 2060914). Further: nearly all actives have a fitted effect of over 50% in size. In a few lines:
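Cytotoxicity was measured as ATP luminescence (CellTiter-Glo, 30 min at room temperature) in the same wells as the CRE-bla FRET read-out. HEK293T CRE-bla cells had 3 h compound exposure at 37C/5% CO2.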

The record followed here is PubChem BioAssay (Tox21).

Inconclusive results are not listed. Where a call stands in place of a potency, no number is given. Calls of active or inactive are those of the source. The call rests on the fitted dose curve; in most records, active means well fitted cell-killing curve with a large enough effect in the repeat runs; inconclusive means weak or mixed curves, or effect the other way; inactive means flat fitted curve, though single readings scatter.
Potency means the concentration at half of the fitted maximal effect.

In the case of `Nc1ccccc1C(=O)OCC(O)CO` (stereo unspecified), the Potency entry in experiment [1] and in experiment [2] was “inactive” in each case.
As for `C#CCC1=C(C)C(OC(=O)C2C(C=C(C)C)C2(C)C)CC1=O` (stereo unspecified), the Potency result in experiment [1] and in experiment [2] was “inactive” throughout.
Turning to `CNC(C)Cc1ccc2c(c1)OCO2` (stereo unspecified), the Potency entry in experiment [1] and in experiment [2] was “inactive” in each case.
As for `Cl/C=C/CCl`, the Potency result in experiment [1] and in experiment [2] was “inactive” in each case.
As to `CCCCCCC1CCOC1=O` (stereo unspecified), the Potency result in experiment [1] and in experiment [2] was “inactive” in each case.
As to `OC(c1ccccc1)(c1ccccc1)C1CCNCC1`, the Potency entry in experiment [1] and in experiment [2] was “inactive” each time.
Take `COC(=O)C1(O)c2ccccc2-c2ccccc21`: the Potency entry in experiment [1] and in experiment [2] was “inactive” throughout.
As for `CCCCCCCCOC(=O)c1ccccc1C(=O)OCCCCCCCC`, the Potency result in experiment [1] and in experiment [2] was “inactive” in each case.
As for `O=C(CBr)c1ccc(O)cc1`, the Potency entry in experiment [1] and in experiment [2] was “inactive” throughout.
With `COc1ccc(O)c(C(C)(C)C)c1`, the Potency entry in experiment [1] and in experiment [2] was “inactive” each time.
For the compound `CC(NC(C)(C)C)C(=O)c1cccc(Cl)c1` (stereo unspecified), the Potency entry in experiment [1] and in experiment [2] was “inactive” in each case.
Regarding `COc1cc(OC)nc(Sc2cccc(Cl)c2C(=O)O)n1`, the Potency result in experiment [1] and in experiment [2] was “inactive” each time.
Consider `N#Cc1cccc(C#N)c1`, for which the Potency result in experiment [1] and in experiment [2] was “inactive” each time.
In the case of `O=C(Cl)c1ccc(Cl)cc1`, the Potency entry in experiment [1] and in experiment [2] was “inactive” in each case.
Regarding `C=Cc1cccc(CCl)c1`, the Potency result in experiment [1] and in experiment [2] was “inactive” throughout.
With `SCc1ccco1`, the Potency result in experiment [1] and in experiment [2] was “inactive” each time.
For `[O-][Cl+3]([O-])([O-])O`, the Potency entry in experiment [1] and in experiment [2] was “inactive” each time.
Regarding `CC1CCCCC1NC(=O)Nc1ccccc1` (stereo unspecified), the Potency result in experiment [1] and in experiment [2] was “inactive” each time.
Consider `CC(C)OC(=S)S`, for which the Potency entry in experiment [1] and in experiment [2] was “inactive” throughout.
Turning to `Oc1ccc([C@H]2CNCc3c2ccc(O)c3O)cc1O`, the Potency entry in experiment [1] and in experiment [2] was “inactive” each time.
In the case of `CCN(CC)C(=S)[S-].CCN(CC)C(=S)[S-].[Zn+2]`, the Potency in experiment [1] was 6.8 µM (active); in experiment [2], 19.2 µM (active).
For `CC(C)NCC(O)c1ccc([N+](=O)[O-])cc1` (stereo unspecified), in that order: “inactive” and “inactive”.
Consider `CC(O)CCl` (stereo unspecified), for which the Potency result in experiment [1] and in experiment [2] was “inactive” throughout.
For `COP(N)(=S)OC`, the Potency entry in experiment [1] and in experiment [2] was “inactive” in each case.
As for `Nc1cccc2ccccc12`, the Potency result in experiment [1] and in experiment [2] was “inactive” in each case.
For the compound `BrCCCCCCBr`, the Potency result in experiment [1] and in experiment [2] was “inactive” each time.
On to `CC(C)(O)C(=O)Nc1ccc([N+](=O)[O-])c(C(F)(F)F)c1`, for which the Potency result in experiment [1] and in experiment [2] was “inactive” throughout.
Regarding `C[As+](C)(C)CC(=O)[O-]`, the Potency result in experiment [1] and in experiment [2] was “inactive” in each case.
For `CCC1(c2ccccc2)C(=O)NC(=O)NC1=O`, the Potency result in experiment [1] and in experiment [2] was “inactive” in each case.
For `CC(C)(C)NC[C@H](O)c1ccc(O)cc1Cl`, the Potency result in experiment [1] and in experiment [2] was “inactive” in each case.
In the case of `CC(=NC#N)N(C)Cc1ccc(Cl)nc1`, the Potency entry in experiment [1] and in experiment [2] was “inactive” throughout.
`C=CC#N`: the Potency result in experiment [1] and in experiment [2] was “inactive” throughout.
As for `COCC(=O)N(c1c(C)cccc1C)N1CCOC1=O`, the Potency result in experiment [1] and in experiment [2] was “inactive” in each case.
Consider `C#CCN1C(=O)COc2cc(F)c(N3C(=O)C4=C(CCCC4)C3=O)cc21`, for which the Potency result in experiment [1] and in experiment [2] was “inactive” in each case.
For the compound `COC(=O)Nc1nc2ccccc2[nH]1`, the Potency entry in experiment [1] and in experiment [2] was “inactive” in each case.
For the compound `CN(C)C(=O)Cl`, the Potency result in experiment [1] and in experiment [2] was “inactive” in each case.
Turning to `O=c1[nH]c2ccccc2n1C1CCN(CCCC(c2ccc(F)cc2)c2ccc(F)cc2)CC1`, the Potency result in experiment [1] and in experiment [2] was “inactive” throughout.
`CCCCNP(N)(N)=S`: the Potency entry in experiment [1] and in experiment [2] was “inactive” throughout.
With `CCCCCCCCCCOC(=O)c1ccccc1C(=O)OCCCCCCCCCC`, the Potency result in experiment [1] and in experiment [2] was “inactive” in each case.
On to `C=CC1CC=CCC1` (stereo unspecified), for which the Potency result in experiment [1] and in experiment [2] was “inactive” each time.
`Brc1ccccc1`: the Potency entry in experiment [1] and in experiment [2] was “inactive” each time.
`CCOC(=O)C(SP(=S)(OC)OC)c1ccccc1` (stereo unspecified): the Potency result in experiment [1] and in experiment [2] was “inactive” in each case.
`CNC(=O)CSP(=O)(OC)OC`: the Potency entry in experiment [1] and in experiment [2] was “inactive” in each case.
